Binding signal data for seven sequences are collected here from PMC7862700, “An all-to-all approach to the identification of sequence-specific readers for epigenetic DNA modifications on cytosine”.

What all share (assay): DAPPL (digital affinity profiling via proximity ligation, sequencing); 10 mM Tris-HCl pH 7.5, 50 mM NaCl, 1 mM DTT, 4% glycerol, room temperature, 30 min; GST-TFs on glutathione beads, 16-mer random dsDNA library, 0.1% formaldehyde crosslink after washing; high values mean tight binding
Details in all cases: protein: recombinant; tags: N-terminal GST; dsDNA, one strand shown

The target in one assay is T1, FLI1 (Homo sapiens, UniProt Q01543 1-452).
T1 sequence: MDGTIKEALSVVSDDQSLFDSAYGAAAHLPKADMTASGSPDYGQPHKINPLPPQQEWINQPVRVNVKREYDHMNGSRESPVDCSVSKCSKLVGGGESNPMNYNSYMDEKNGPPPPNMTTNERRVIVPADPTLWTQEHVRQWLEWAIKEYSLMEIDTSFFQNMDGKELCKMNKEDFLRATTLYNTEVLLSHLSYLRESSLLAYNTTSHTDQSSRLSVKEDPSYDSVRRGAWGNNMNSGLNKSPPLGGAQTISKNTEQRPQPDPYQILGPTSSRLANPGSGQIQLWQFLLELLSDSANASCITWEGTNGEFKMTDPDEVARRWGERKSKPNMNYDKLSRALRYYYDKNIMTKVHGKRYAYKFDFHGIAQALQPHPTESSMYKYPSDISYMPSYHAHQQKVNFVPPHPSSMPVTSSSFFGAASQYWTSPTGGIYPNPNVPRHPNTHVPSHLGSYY
The essentials:
(§1)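 Sequencing on an Illumina NextSeq500 followed washing, crosslinking with 0.1% formaldehyde, proximity ligation (BsaI/T4 ligase, 1 h, 37 °C) and PCR amplification of pools that had been incubated for 30 min at room temperature with 200 nmole of a random double-stranded 16-mer DNA library in Tris/NaCl/DTT/glycerol buffer. Each pool held DNA-barcoded human transcription factors, expressed in yeast as GST fusions and captured on glutathione beads, plus a tag-only sample. Binding signal is a hexamer's read frequency for a factor divided by its frequency in the tag-only sample.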

The target of a further assay is T2, ELK1 (Homo sapiens, UniProt P19419 1-428).
T2 sequence: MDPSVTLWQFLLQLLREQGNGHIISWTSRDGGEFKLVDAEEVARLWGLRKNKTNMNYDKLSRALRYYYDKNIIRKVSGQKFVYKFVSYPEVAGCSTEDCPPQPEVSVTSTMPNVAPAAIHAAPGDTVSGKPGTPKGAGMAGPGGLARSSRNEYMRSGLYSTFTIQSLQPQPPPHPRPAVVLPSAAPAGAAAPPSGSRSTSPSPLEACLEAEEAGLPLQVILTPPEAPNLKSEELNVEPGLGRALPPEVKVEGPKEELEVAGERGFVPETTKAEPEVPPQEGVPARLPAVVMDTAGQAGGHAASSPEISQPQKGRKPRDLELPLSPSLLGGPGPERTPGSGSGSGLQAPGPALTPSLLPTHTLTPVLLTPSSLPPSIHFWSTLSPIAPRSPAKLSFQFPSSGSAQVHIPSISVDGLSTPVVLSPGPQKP
The essentials: as §1

In another assay the target is T3, GABPA (Homo sapiens, UniProt Q06546 1-454).
T3 sequence: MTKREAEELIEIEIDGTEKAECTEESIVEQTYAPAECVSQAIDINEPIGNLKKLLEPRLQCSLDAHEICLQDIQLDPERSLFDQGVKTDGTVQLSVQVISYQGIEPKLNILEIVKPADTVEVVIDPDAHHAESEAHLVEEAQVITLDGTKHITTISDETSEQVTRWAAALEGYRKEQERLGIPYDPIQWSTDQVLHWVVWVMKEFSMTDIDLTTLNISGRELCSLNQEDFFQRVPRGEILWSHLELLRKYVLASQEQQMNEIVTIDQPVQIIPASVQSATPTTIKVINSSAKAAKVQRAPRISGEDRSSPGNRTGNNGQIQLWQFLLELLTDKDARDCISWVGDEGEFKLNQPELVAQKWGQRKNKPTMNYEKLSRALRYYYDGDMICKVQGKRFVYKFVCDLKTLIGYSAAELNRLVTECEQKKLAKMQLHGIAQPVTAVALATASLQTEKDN
Put shortly:
as §1

The target in another assay is T4, ERG (Homo sapiens, UniProt P11308 1-479).
T4 sequence: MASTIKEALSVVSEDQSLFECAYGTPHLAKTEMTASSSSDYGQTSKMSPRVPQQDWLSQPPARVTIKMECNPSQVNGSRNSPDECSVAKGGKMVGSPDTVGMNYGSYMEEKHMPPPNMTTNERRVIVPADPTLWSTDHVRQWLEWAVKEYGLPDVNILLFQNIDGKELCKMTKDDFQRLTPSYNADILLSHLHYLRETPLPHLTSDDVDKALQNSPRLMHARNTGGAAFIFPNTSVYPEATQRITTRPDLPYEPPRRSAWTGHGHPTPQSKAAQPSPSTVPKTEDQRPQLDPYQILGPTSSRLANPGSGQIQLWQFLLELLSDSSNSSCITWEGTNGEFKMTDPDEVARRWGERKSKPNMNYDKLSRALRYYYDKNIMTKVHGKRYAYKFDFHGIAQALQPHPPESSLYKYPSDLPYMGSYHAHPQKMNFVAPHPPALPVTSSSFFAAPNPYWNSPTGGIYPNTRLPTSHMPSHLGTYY
The essentials:
as §1

The target in another assay is ELF1 (Homo sapiens, UniProt P32519 1-619). The essentials: as §1
Chain of ELF1 (P32519 whole entry): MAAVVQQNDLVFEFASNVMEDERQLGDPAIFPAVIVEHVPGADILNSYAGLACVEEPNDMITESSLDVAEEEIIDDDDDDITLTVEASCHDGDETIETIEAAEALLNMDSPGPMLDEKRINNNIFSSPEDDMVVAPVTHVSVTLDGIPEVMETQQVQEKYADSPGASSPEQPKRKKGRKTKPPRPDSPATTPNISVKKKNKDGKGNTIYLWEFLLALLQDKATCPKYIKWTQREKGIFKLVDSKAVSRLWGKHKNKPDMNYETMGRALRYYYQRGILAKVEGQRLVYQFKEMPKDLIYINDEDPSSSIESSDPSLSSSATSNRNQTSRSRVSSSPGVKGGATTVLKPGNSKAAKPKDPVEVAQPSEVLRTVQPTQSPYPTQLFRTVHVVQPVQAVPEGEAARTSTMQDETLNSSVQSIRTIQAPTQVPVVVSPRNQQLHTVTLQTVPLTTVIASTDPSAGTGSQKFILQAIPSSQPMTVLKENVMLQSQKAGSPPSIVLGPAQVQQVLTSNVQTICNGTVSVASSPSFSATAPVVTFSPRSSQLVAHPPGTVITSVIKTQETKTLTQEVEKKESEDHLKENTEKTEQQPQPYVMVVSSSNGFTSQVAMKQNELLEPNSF
In another assay the target is T5, EHF (Homo sapiens, UniProt Q9NZC4 1-300).
T5 sequence: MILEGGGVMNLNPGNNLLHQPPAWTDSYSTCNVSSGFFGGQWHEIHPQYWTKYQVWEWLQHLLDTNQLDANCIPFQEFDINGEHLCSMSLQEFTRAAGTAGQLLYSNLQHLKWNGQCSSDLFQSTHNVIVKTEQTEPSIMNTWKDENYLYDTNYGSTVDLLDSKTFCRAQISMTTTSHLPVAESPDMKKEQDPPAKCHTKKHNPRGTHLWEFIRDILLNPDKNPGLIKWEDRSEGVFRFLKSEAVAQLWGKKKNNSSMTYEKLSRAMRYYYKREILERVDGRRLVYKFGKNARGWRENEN
Put shortly: as §1

Another assay has as its target SPI1 (Homo sapiens, UniProt P17947 1-270). The essentials:
as §1

The target of another assay is SPIB (Homo sapiens, UniProt Q01892 1-262). Put shortly: as §1
Chain of SPIB (Q01892 whole entry): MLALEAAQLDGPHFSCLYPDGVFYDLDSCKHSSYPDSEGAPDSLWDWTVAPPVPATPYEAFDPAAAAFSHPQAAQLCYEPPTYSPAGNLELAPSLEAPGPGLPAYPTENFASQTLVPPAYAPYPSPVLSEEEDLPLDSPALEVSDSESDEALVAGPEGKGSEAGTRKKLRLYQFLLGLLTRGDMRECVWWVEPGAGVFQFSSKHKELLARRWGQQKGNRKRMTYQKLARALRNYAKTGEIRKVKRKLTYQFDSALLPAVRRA
The target of a further assay is T6, ELK3 (Homo sapiens, UniProt P41970 1-407).
T6 sequence: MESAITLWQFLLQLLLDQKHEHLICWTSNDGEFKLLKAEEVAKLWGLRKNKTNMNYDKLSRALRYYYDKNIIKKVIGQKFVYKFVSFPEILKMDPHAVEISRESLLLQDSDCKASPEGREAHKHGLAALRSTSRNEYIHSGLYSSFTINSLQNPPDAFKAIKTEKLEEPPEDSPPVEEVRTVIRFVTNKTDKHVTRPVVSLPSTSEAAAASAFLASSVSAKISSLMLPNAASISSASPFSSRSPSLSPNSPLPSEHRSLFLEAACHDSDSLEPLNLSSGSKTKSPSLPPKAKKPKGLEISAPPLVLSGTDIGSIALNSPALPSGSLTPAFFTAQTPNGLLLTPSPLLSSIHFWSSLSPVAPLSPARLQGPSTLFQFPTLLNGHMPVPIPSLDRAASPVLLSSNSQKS
Put shortly:
as §1

TAACCT: the binding signal was 1.2 fold enrichment (6-mer frequency, TF over GST control) with FLI1; 1.32 fold enrichment (6-mer frequency, TF over GST control) with ELK1; 1.35 fold enrichment (6-mer frequency, TF over GST control) in the assay with GABPA; 1.12 fold enrichment (6-mer frequency, TF over GST control) in the assay with ERG; 1.35 fold enrichment (6-mer frequency, TF over GST control) with ELF1; 1.29 fold enrichment (6-mer frequency, TF over GST control) in the assay with EHF. For the same sequence, the binding signal was 1.29 fold enrichment (6-mer frequency, TF over GST control) with SPI1; 1.31 fold enrichment (6-mer frequency, TF over GST control) with SPIB; 1.43 fold enrichment (6-mer frequency, TF over GST control) with ELK3.
CATATT: the binding signal is 1.22 fold enrichment (6-mer frequency, TF over GST control) in the assay with FLI1; 1.17 fold enrichment (6-mer frequency, TF over GST control) in the assay with ELK1; 1.27 fold enrichment (6-mer frequency, TF over GST control) with GABPA; 1.26 fold enrichment (6-mer frequency, TF over GST control) with ERG; 1.24 fold enrichment (6-mer frequency, TF over GST control) in the assay with ELF1; 1.17 fold enrichment (6-mer frequency, TF over GST control) in the assay with EHF. In addition, the binding signal with SPI1 is 1.27 fold enrichment (6-mer frequency, TF over GST control); in the assay with SPIB, 1.28 fold enrichment (6-mer frequency, TF over GST control); in the assay with ELK3 it was 1.17 fold enrichment (6-mer frequency, TF over GST control).
Consider CTCACG, for which the binding signal is 1.36 fold enrichment (6-mer frequency, TF over GST control) in the assay with FLI1; 1.33 fold enrichment (6-mer frequency, TF over GST control) with ELK1; 1.33 fold enrichment (6-mer frequency, TF over GST control) in the assay with GABPA; 1.33 fold enrichment (6-mer frequency, TF over GST control) with ERG; 1.25 fold enrichment (6-mer frequency, TF over GST control) in the assay with ELF1; 1.31 fold enrichment (6-mer frequency, TF over GST control) in the assay with EHF. For the same sequence, the binding signal with SPI1 was 1.22 fold enrichment (6-mer frequency, TF over GST control); with SPIB, 1.32 fold enrichment (6-mer frequency, TF over GST control); with ELK3 it was 1.41 fold enrichment (6-mer frequency, TF over GST control).
As for TATGGA, the binding signal with FLI1 was 1.07 fold enrichment (6-mer frequency, TF over GST control); with ELK1, 1.13 fold enrichment (6-mer frequency, TF over GST control); in the assay with GABPA, 1.09 fold enrichment (6-mer frequency, TF over GST control); in the assay with ERG it was 1.15 fold enrichment (6-mer frequency, TF over GST control); with ELF1 it was 1.06 fold enrichment (6-mer frequency, TF over GST control); in the assay with EHF it was 1.26 fold enrichment (6-mer frequency, TF over GST control). The binding signal with SPI1 is 1.07 fold enrichment (6-mer frequency, TF over GST control); with SPIB it was 1.17 fold enrichment (6-mer frequency, TF over GST control); in the assay with ELK3 it was 1.12 fold enrichment (6-mer frequency, TF over GST control).
As for CAATAC, the binding signal in the assay with FLI1 was 1.25 fold enrichment (6-mer frequency, TF over GST control); in the assay with ELK1 it was 1.29 fold enrichment (6-mer frequency, TF over GST control); in the assay with GABPA, 1.23 fold enrichment (6-mer frequency, TF over GST control); in the assay with ERG it was 1.23 fold enrichment (6-mer frequency, TF over GST control); with ELF1, 1.24 fold enrichment (6-mer frequency, TF over GST control); in the assay with EHF it was 1.2 fold enrichment (6-mer frequency, TF over GST control). Moreover, the binding signal with SPI1 was 1.25 fold enrichment (6-mer frequency, TF over GST control); with SPIB, 1.17 fold enrichment (6-mer frequency, TF over GST control); with ELK3, 1.28 fold enrichment (6-mer frequency, TF over GST control).
On to TAGATG, for which the binding signal in the assay with FLI1 is 1.28 fold enrichment (6-mer frequency, TF over GST control); in the assay with ELK1, 1.29 fold enrichment (6-mer frequency, TF over GST control); in the assay with GABPA it was 1.27 fold enrichment (6-mer frequency, TF over GST control); in the assay with ERG, 1.27 fold enrichment (6-mer frequency, TF over GST control); in the assay with ELF1, 1.29 fold enrichment (6-mer frequency, TF over GST control); with EHF, 1.26 fold enrichment (6-mer frequency, TF over GST control). Moreover, the binding signal was 1.3 fold enrichment (6-mer frequency, TF over GST control) in the assay with SPI1; 1.24 fold enrichment (6-mer frequency, TF over GST control) in the assay with SPIB; 1.31 fold enrichment (6-mer frequency, TF over GST control) in the assay with ELK3.
For AACAAA, the binding signal in the assay with FLI1 is 1.18 fold enrichment (6-mer frequency, TF over GST control); with ELK1, 1.16 fold enrichment (6-mer frequency, TF over GST control); with GABPA it was 1.1 fold enrichment (6-mer frequency, TF over GST control); with ERG, 1.18 fold enrichment (6-mer frequency, TF over GST control); with ELF1, 1.14 fold enrichment (6-mer frequency, TF over GST control); with EHF, 1.17 fold enrichment (6-mer frequency, TF over GST control). Moreover, the binding signal with SPI1 was 1.16 fold enrichment (6-mer frequency, TF over GST control); with SPIB, 1.15 fold enrichment (6-mer frequency, TF over GST control); with ELK3, 1.27 fold enrichment (6-mer frequency, TF over GST control).
